Laboratory results from the supplement of paper PMC9334596.
Where “and” joins values, the source holds several entries; their conditions need not be identical. Identical values can stand only once. Over roughly 5,300 compounds, “PER2::LUC luminescence relative to vehicle control” has its median near 0.96; the highest 2% begin near 1.3. Only a selection was taken, and the highest values are over-represented in it overall.

Test system: mPer2Luc MEF
Assay: PER2::LUC luminescence relative to vehicle control (fold of vehicle); higher = higher PER2::LUC reporter signal
Conditions: 10 µM
Outline: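 The reported values are PER2::LUC luminescence as fold of vehicle control in mouse embryonic fibroblasts carrying the mPer2Luc reporter. Cells were seeded at ~3000 per well in 384-well plates in DMEM with 10% FBS at 37 °C and 5% CO2, and compounds were added at 10 μM 48 h later. ONE-Glo luminescence was read 24 h and 30 h after treatment.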

SMILES | PER2::LUC luminescence (time after treatment 24 h) | PER2::LUC luminescence (time after treatment 30 h)
O=Nc1c(-c2c(O)[nH]c3ccccc23)[nH]c2ccccc12 | 1.72 | 2.02
CNC(=S)NCCSCc1[nH]cnc1C | 1.06 | 1.06
CC(C)[C@H](CO)Nc1nc(Sc2cccc(N)c2)c2ncn(C(C)C)c2n1 | 0.582 | 0.686
CC(=O)Nc1ncc([N+](=O)[O-])s1 | 1.33 and 1.09 | 0.865 and 1.09
O=C(O)c1cc(=O)c2ccccc2[nH]1 | 1.08 | 0.931
CC(C)(O)c1ccccc1Cc1ccccc1 | 0.709 | 1.18
CCN1CCC[C@H]1CNC(=O)c1c(OC)ccc(Br)c1OC | 1.03 | 0.993
CCO[C@H]1CN(C2CCC(O)(c3ccc4c(c3)OCO4)CC2)C[C@@H]1NC(=O)CNC(=O)c1cccc(C(F)(F)F)c1 (some centres undefined) | 0.97 | 0.88
COc1ccc([C@@H](C)C(=O)c2ccc(O)cc2O)cc1 | 1.1 | 1.08
O=C(O)c1cc(-c2ccccc2)nc2ccccc12 | 0.91 | 1.12
CCN1CCN(Cc2ccc(NC(=O)Nc3ccc(Oc4cc(NC)ncn4)cc3)cc2C(F)(F)F)CC1 | 0.107 | 0.14
O=[N+]([O-])c1cn(CCN2CCOCC2)cn1 | 0.977 | 0.974
COc1ccc2[nH]c([S+]([O-])Cc3ncc(C)c(OC)c3C)nc2c1 (centres undefined) | 0.886 | 1.08
COc1ccc([C@@H]2CC(=O)c3c(O)cc(OC4O[C@H](CO[C@H]5O[C@@H](C)[C@@H](O)[C@@H](O)[C@H]5O)[C@H](O)[C@H](O)[C@H]4O)cc3O2)cc1O (some centres undefined) | 1.02 | 1.03
Cc1cc(Br)c(O)c2ncccc12 | 1.19 | 0.958
CCOC(=O)c1sc(NC(=O)[C@H](C(C)C)n2c(=O)[nH]c3ccccc3c2=O)nc1C | 1.02 | 0.987
CC(C)Cc1ccc([C@@H](C)C(=O)O)cc1 | 0.974 | 0.981
NC(=O)c1cccc(-c2cccc(OC(=O)NC3CCCCC3)c2)c1 | 1.27 | 1.36
c1ccc2[nH]c(-c3cscn3)nc2c1 | 1.41 | 1.35
CC1=CC(=O)C2=C(C)CC[C@@H]3[C@H](OC(=O)[C@H]3C)[C@@H]12 | 0.959 | 0.978
CCCCOc1ccc(C(=O)Nc2ccc(F)cc2F)cc1 | 1.29 | 1.34
CNc1ncnc2c1ncn2[C@@H]1O[C@H](CO)[C@@H](O)[C@H]1O | 0.974 | 1.04
O=C(O)c1ccc2cc(-c3ccc(O)c(C45CC6CC(CC(C6)C4)C5)c3)ccc2c1 | 1.59 | 1.63

SMILES | PER2::LUC luminescence (time after treatment 24 h) | PER2::LUC luminescence (time after treatment 30 h)
CNc1ncnc2c1ncn2[C@H]1C[C@H](O)[C@@H](CO)O1 | 1.04 | 0.963
COc1ccc(C(C)=O)c(O)c1 | 0.967 | 0.936
COc1cc2ccc(=O)oc2cc1O | 1.02 | 1.04
CCN1CCN(Cc2ccc(NC(=O)c3ccc(C)c(/C=C/c4cnc5[nH]ccc5c4OC)c3)cc2C(F)(F)F)CC1 | 0.349 | 0.394
C[Si](C)(C)CCOCn1ccc2c(-c3cn[nH]c3)ncnc21 | 1.11 | 1.03
N#Cc1cccc2sc(C(=O)N=C(N)N)cc12 | 1.02 | 1.08
CCCCC(CC)COC(=O)c1ccccc1O (centres undefined) | 1.07 | 1.63
CC1=C(/C=C/C(C)=C/C=C/C(C)=C/C(=O)O)C(C)(C)CCC1O (centres undefined) | 0.928 | 1.06
Cc1onc(-c2ccccc2)c1C(=O)N1CCN(c2ccc([N+](=O)[O-])cc2Cl)CC1 | 0.896 | 1.04
O=C(O)/C=C/c1ccc(-c2ccc(O)c(C34CC5CC(CC(C5)C3)C4)c2)cc1 | 0.735 | 0.721
N[C@H](CCC(=O)O)C(=O)O | 1.1 | 1.01
Cc1c(OCC(F)(F)F)ccnc1C[S+]([O-])c1nc2ccccc2[nH]1 (centres undefined) | 1.17 | 1.67
CCOC(=O)C1=C(C)NC(C)=C(C(=O)OC)C1c1cccc([N+](=O)[O-])c1 (centres undefined) | 1.06 and 0.626 | 1.37 and 0.715
OCC1OC(n2cnc3c(NC4CCCCC4)ncnc32)C(O)C1O (centres undefined) | 0.986 | 1.02
CCC1=C[C@H]2CN(C1)Cc1c([nH]c3ccccc13)[C@@](C(=O)OC)(c1cc3c(cc1OC)N(C)[C@H]1[C@@](O)(C(=O)OC)[C@H](OC(C)=O)[C@]4(CC)C=CCN5CC[C@]31[C@@H]54)C2 | 0.279 | 0.324
OCC1OC(O)CC(O)C1O (centres undefined) | 1.15 | 0.973
CCNCCNC(=O)c1c(C)[nH]c(/C=C2\C(=O)Nc3ccc(F)cc32)c1C | 0.42 | 0.619
O=c1cnn([C@@H]2O[C@H](CO)[C@@H](O)[C@H]2O)c(=O)[nH]1 | 1.41 | 1.5
C[C@@H]1O[C@@H](OC[C@H]2O[C@@H](OCCc3ccc(O)c(O)c3)[C@H](O)[C@@H](O[C@@H]3O[C@@H](C)[C@H](O)[C@@H](O)[C@H]3O)[C@@H]2OC(=O)/C=C/c2ccc(O)c(O)c2)[C@H](O)[C@H](O)[C@H]1O | 1.09 | 0.982
COc1ccc(-c2cc(=O)c3c(OC)c(OC)c(OC)c(OC)c3o2)cc1OC | 0.626 | 0.784
Cc1o[nH]c(=O)c1CCC(N)C(=O)O (centres undefined) | 0.959 | 0.829
O=C[C@H](O)[C@H](O)CO | 0.921 | 0.987
Oc1nc2cc(Cl)c(Cl)cc2nc1O | 0.684 | 0.69

SMILES | PER2::LUC luminescence (time after treatment 24 h) | PER2::LUC luminescence (time after treatment 30 h)
Cc1cccc(Oc2nc3c(C)cccn3c(=O)c2C=C(C#N)c2nc3ccccc3s2)c1 | 1 | 1.04
CC(C)c1cc(-c2n[nH]c(=O)n2-c2ccc3c(ccn3C)c2)c(O)cc1O | 0.062 | 0.052
Cn1c2ncnc-2c(O)n(C)c1=O | 1.14 | 1.18
CC1(O)CCC(C(C)(C)O)CC1 (centres undefined) | 0.901 and 0.99 | 0.986 and 0.688
C[C@H](NCc1ccc(OCc2cccc(F)c2)cc1)C(N)=O | 1.22 and 1.67 | 1.5 and 1.51
COc1ccc2cc([C@H](C)C(=O)O)ccc2c1 | 0.987 and 1.09 and 0.7 | 0.972 and 0.822 and 0.852
C[C@H](CCC(=O)NCCC[N+](C)(C)CCCS(=O)(=O)[O-])[C@H]1CC[C@H]2[C@@H]3[C@H](O)C[C@@H]4C[C@H](O)CC[C@]4(C)[C@H]3C[C@H](O)[C@]12C | 1.06 | 0.883
O=C1/C(=C/c2cc(Br)c(O)c(Br)c2)COC/C1=C\c1cc(Br)c(O)c(Br)c1 | 0.259 | 0.258
CC(=O)OC[C@@]1(O)C[C@@]23CC[C@@H]4c5ccoc5C=C[C@@]4(C)[C@@H]2CC[C@@H]1C3 | 1.02 | 0.958
COc1ccc(CC(=O)c2ccc(O)cc2O)cc1 | 1.63 | 1.51
CC(C)(Cc1nc(-c2ccc(O)cn2)no1)C(=O)NC1=C(C(=O)O)CCCC1 | 1.02 | 1.08
CN1CC(=O)N=C1NC(=O)Nc1cccc(Cl)c1 | 0.949 | 1.1
CC(C)CCC[C@@H](C)[C@H]1CC[C@H]2[C@@H]3C=CC4=CC(=O)CC[C@]4(C)[C@H]3CC[C@]12C | 0.981 | 0.927
COc1ccc(-c2cc(=O)c3c(O)cc(O)cc3o2)cc1 | 1.41 | 1.56
N/C(=N\C(=O)c1nc(Cl)c(N)nc1N)NCc1ccccc1 | 1.08 | 0.986
Nc1nc(=O)c2c([nH]1)NCC(CNc1ccc(C(=O)N[C@@H](CCC(=O)O)C(=O)O)cc1)=N2 | 1.06 | 0.985
CC1(C)S[C@@H]2[C@H](NC(=O)COc3ccccc3)C(=O)N2[C@H]1C(=O)O | 1.09 | 1.56
CCCC(C(=O)O)c1c(C)nc2ccc(Cl)cc2c1-c1ccccc1 (centres undefined) | 1.02 | 0.957
CC(C)Cc1ccc(C(C)C(=O)O)cc1 (racemic) | 1.12 | 0.938
Cc1nc(C(=O)N2CCC[C@H]2Cc2nnc(-c3ccccc3)o2)c(-c2ccccc2F)s1 | 1.06 | 0.881
COc1cc2c(c(OC)c1OC)-c1ccc(OC)c(=O)cc1[C@@H](NC=O)CC2 | 0.938 | 0.84
CC1(C)O[C@@H]2C[C@H]3[C@@H]4C[C@H](F)C5=CC(=O)C=C[C@]5(C)[C@@]4(F)[C@@H](O)C[C@]3(C)[C@]2(C(=O)CO)O1 | 0.902 | 1.15
CC(C)c1onc(-c2c(Cl)cccc2Cl)c1COc1ccc(/C=C/c2cccc(C(=O)O)c2)c(Cl)c1 | 1.86 | 2.03

SMILES | PER2::LUC luminescence (time after treatment 24 h) | PER2::LUC luminescence (time after treatment 30 h)
COc1cc(/C=C/c2ccc(O)cc2)cc(OC)c1 | 1.03 | 0.93
CC(C(=O)O)c1ccc2c(c1)CC(=O)c1ccccc1S2 (centres undefined) | 1.05 | 1.08
C=CCn1c(=O)c2c(nc(-c3ccccc3)n2C)n(C)c1=O | 0.98 | 0.951
COc1ccc(-c2cc(=O)c3c(O)c(OC)c(OC)c(OC)c3o2)cc1 | 1.03 | 1.16
O=C(CS(=O)(=O)Cc1ccccc1)N1CCOCC1 | 0.841 | 0.781
COc1ccc(-c2cc(=O)c3c(O)cc(O)cc3o2)cc1O | 0.933 | 1.03
O=c1cc(-c2ccccc2)oc2c(O)c(O)ccc12 | 0.582 | 0.632
CCOC(=O)c1cc(OC)c(OC)cc1NC(=O)c1cc(OC)c(OC)c(OC)c1 | 1.08 | 1.16
O=C(O)CC1CC(c2ccccc2)=NO1 (centres undefined) | 0.994 and 1.06 | 0.948 and 1.15
C=CCO/N=C1\c2ccccc2-c2nc(C#N)c(C#N)nc21 | 0.778 | 0.699
O=c1cc(-c2ccccc2)oc2ccc(O)cc12 | 1.47 | 1.89
O=C(Nc1ccc(OC(F)(F)F)cc1)c1sccc1NCc1ccnc2ccccc12 | 1.76 | 1.99
COc1cc(O)c2c(=O)c(O)c(-c3ccccc3)oc2c1 | 0.99 | 1.06
CCCCN(CCCC)C(=O)CN1C[C@H](c2ccc3c(c2)OCO3)[C@@H](C(=O)O)[C@@H]1c1ccc(OC)cc1 | 2.23 | 2.08
CCCCCCOc1ccccc1C(N)=O | 1.33 | 1.53
O=C(/C=C/c1ccc(O)c(O)c1)O[C@@H]1C[C@](O)(C(=O)O)C[C@@H](O)[C@H]1O | 1.8 | 1.28
CN(C/C=C/c1ccccc1)Cc1cccc2ccccc12 | 0.5 | 0.535
C[C@@H]1CCO[C@H]2Cn3cc(C(=O)NCc4ccc(F)cc4F)c(=O)c(O)c3C(=O)N12 | 1.35 and 1.15 | 1.4 and 1.2
CC1=C(/C=C/C(C)=C/C=C/C(C)=C/C=C/C=C(C)/C=C/C=C(C)/C=C/C2=C(C)CCCC2(C)C)C(C)(C)CCC1 | 1.07 | 0.941
COc1cc(O)c2c(=O)cc(-c3ccc(O)cc3)oc2c1 | 1.21 | 1.32
CC(=O)Nc1ccc(C(=O)O)cc1 | 1.03 | 0.901
NC1CCN(O)C1=O (single isomer, unassigned; (-)) | 1.08 | 1.01
FC(F)(F)c1ccccc1-n1ccnc1 | 0.975 | 0.907
